Values without a mark were called inactive. The source made the active and inactive calls. Calls follow the shape of the dose curve; as a rule, active = well fitted curve in the direction sought with a large enough effect in the repeat runs; inconclusive = weak or mixed curves; inactive = flat fitted curve, though single readings scatter.
Assay: qHTS assay to test for compound auto fluorescence at 590 nm (red) in HEK293 cells (AID 720679)
Details: red autofluorescence 540/590 nm; series mostly up to 91.3 µM; fluorescence, % of fluorescent control: at the top concentration
Text: National Center for Advancing Translational Sciences [NCATS]
NIH Chemical Genomics Center [NCGC]
U.S. Environmental Protection Agency [EPA]
National Institutes of Environmental Health Sciences [NIEHS]
National Toxicology Program [NTP]
U.S. Food and Drug Administration [FDA]
Compound auto fluorescence often interferes with screening of the compound library against various biological targets and signaling pathways. Some of these compounds may have fluorophoric properties. Such properties may interfere with the assay outputs resulting in false positives and/or negatives. To decrease such complications and ensure the compound activities are relevant in terms of biological response, the Tox21 10K compound library was screened for auto fluorescence.
From the fluorophores used as reporter signals in our screening assays, the auto fluorescence equivalencies of compounds against three fluorophores have been evaluated: Triamterene, Fluorescein and Rose Bengal sodium for blue, green and red fluorescence, respectively. The fluorescence intensities were measured using Excitation/Emission wavelengths at 405/460nm, 485/535nm and 540/590nm for blue, green and red labels, respectively. This assay includes the red fluorescence data.
Tox21 Assay Protocol Summary:
2,000 HEK293 cells in 5 uL of culture medium containing 10% dialyzed FBS per well were dispensed into black wall/clear bottom 1536-well plates using a Multidrop Combi Dispenser (Thermo Scientific). The assay plates were incubated for 4-5 hr at 37C to allow cell attachment to the well bottom, followed by the transfer of 23 nL compound or DMSO vehicle by a pintool work station (Kalypsys, San Diego, CA). After the assay plates were incubated overnight at 37C and 5% CO2, fluorescence intensities in the assay plates were measured by an Envision (PerkinElmer, Shelton, CT) plate reader using three labels for measuring blue, green and red fluorescence at […] 460, 535 and 590nm respectively.
% is scaled to controls: 0 for no effect and ±100 for the full control effect.

SMILES	fluorescence, % of fluorescent control	outcome
S=C=Nc1ccccc1	0.0382% [at 95.7 µM]	
NC(=O)C(Cl)Cl	0.0845%	
CCC(C)Nc1c([N+](=O)[O-])cc(C(C)(C)C)cc1[N+](=O)[O-] (stereo not given)	-0.0403%	
CCOP(=O)(OCC)Oc1cc(C)nc(C(C)C)n1	-0.119%	
CNC(C)(C)Cc1ccccc1	0.101% [at 18.6 µM]	
C#CCO	0.154%	
CCC[CH2][Sn]([CH2]CCC)([CH2]CCC)[CH2]CCC	-1.03%	
[Cl-].[Cl-].[Cl-].[Yb+3]	0.329%	
Cc1cc(C2CC2)nc(Nc2ccccc2)n1	-0.786%	
C[C@H]1[C@H](c2ccc(Cl)cc2)SC(=O)N1C(=O)NC1CCCCC1	-0.073%	
CN(C)c1ccc(N)cc1	-0.0114%	
CC[C@H](C)[C@H]1O[C@]2(C=C[C@@H]1C)C[C@@H]1C[C@@H](C/C=C(\C)[C@@H](O[C@H]3C[C@H](OC)[C@@H](O[C@H]4C[C@H](OC)[C@@H](NC)[C@H](C)O4)[C@H](C)O3)[C@@H](C)/C=C/C=C3\CO[C@@H]4[C@H](O)C(C)=C[C@@H](C(=O)O1)[C@]34O)O2	-0.11%	
Brc1ccc(Oc2ccc(Br)cc2Br)c(Br)c1	-0.0153%	
CCC(C)Br (stereo not given)	-0.0021% [at 95.7 µM]	
O=C(O)[C@H](O)[C@@H](O)C(=O)O	0.136%	
CCCC[N+]1(C)CCCC1 (tested in a mixture with another compound)	-0.0826% [at 95.7 µM]	
c1ccc(N=NNc2ccccc2)cc1		inactive
O=C1C[C@@H]2OCC=C3CN4CC[C@]56c7ccccc7N1[C@H]5[C@H]2[C@H]3C[C@H]46		inactive
CC(C)NCC(O)c1ccccc1Cl (stereo not given)	0.116% [at 46 µM]	
CC(O)C(=O)[O][Hg][c]1ccccc1 (stereo not given)	-0.0653%	

SMILES	fluorescence, % of fluorescent control	outcome
ClC1=C(Cl)[C@]2(Cl)[C@@H]3[C@H]4C[C@H]([C@@H]5O[C@H]45)[C@@H]3[C@@]1(Cl)C2(Cl)Cl		inactive
O=C(NC(=O)c1ccccc1Cl)Nc1ccc(OC(F)(F)F)cc1	0.262%	
Nc1nc(N)c(N)c(N)n1	1.91%	
CC(=O)O.CC(=O)O.CC(=O)O.CC(=O)O.CC(=O)O.CC(=O)O.CC(=O)O.O.O.[Cr].[Cr].[Cr]	-0.453%	
O=c1[nH]c(Cl)c(Cl)cc1Cl	-0.581%	
O=C(Cl)c1ccccc1F	0.701%	
Oc1ccc([C@H]2CNCc3c2ccc(O)c3O)cc1O	-0.0352% [at 46 µM]	
O=[N+]([O-])C(Br)Br	-0.524%	
C=C(C)C(=O)[O][Sn]([CH2]CCC)([CH2]CCC)[CH2]CCC	0.538%	
Cc1cccc(Cc2cnc[nH]2)c1C	-0.59% [at 46 µM]	
BrCC(Br)(Br)Br	-0.117% [at 95.7 µM]	
C=CC(=O)[O][Sn]([CH2]CCC)([CH2]CCC)[CH2]CCC	0.0897%	
Cc1c([N+](=O)[O-])cc2c(c1[N+](=O)[O-])C(C)(C)CC2(C)C	0.0523%	
[O]=[Cr](=[O])([OH])[O][Cr](=[O])(=[O])[OH]		inactive
COP(=S)(OC)Oc1ccc([N+](=O)[O-])c(C)c1	-0.286%	
COc1ccc2[nH]cc(CCN(C(C)C)C(C)C)c2c1	0.0193% [at 95.7 µM]	
CCCCC(CC)COC(=O)c1ccccc1C(=O)OCC(CC)CCCC (stereo not given)	-0.896%	
[Cl-].[Cl-].[Sn+2]	-0.359%	
FC(F)C(F)(F)OCC(Cn1cncn1)c1ccc(Cl)cc1Cl (stereo not given)	0.417%	
CCOP(=O)(Sc1ccccc1)Sc1ccccc1	-0.0018%	

From PubChem BioAssay (Tox21)
